This is an account of results in the supplement of paper PMC6555819.

The test system of the experiment is VDR:RXRa (NR concentration 270 nM, RXRa partner concentration 90 nM). As to the kind of experiment: PBM binding z-score (relative to random genomic background probes); higher = stronger binding; sequences stand for … in GC…GCGATTGACAGCGTAGAATGAAGG
As for the experimental part: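 Protein-binding microarray (Agilent 4x180K custom design, double-stranded 60-nt probes: 5' GC cap, 34-nt variable region, 24-nt constant primer region; full probe sequence given). Purified or IVT nuclear receptor:RXRα heterodimers (3:1 NR:RXRα, mostly 270:90 nM) or homodimers were incubated for 1 h in PBS with 2% milk and no ligand, then detected with Alexa488 antibodies. Fluorescence from o1-orientation probes (~5 replicates averaged) was converted to z-scores against 500 random hg19 background probes. Variable regions are seed direct-repeat (DR0–DR5) sites, all their single-nucleotide variants and half-site ablations.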
In the case of TAACCTAGGTCAGATCGGGCCAGTATACGCTATA, the PBM binding z-score is 1.52.
Then ATATGTAGTTTAAGGGTCATTCAGGTTGGTTCGC, with 5.34; and AGAATGAGGTTAAGATCAGGAAAACAGAATACAT, with 1.24.
The same measure for ATCGAAAGGTCGTGAGGTGAATATACAGAAAGGC: 3.88; for CCTAGAAGGCCAATCTGGGTCACTCAAGGCTTGA: 1.39; for GCTTACGGCTCAAAGGTTATAGCATGAATAGAAT: 0.88.
CAAACTGGGTCACAGAGGTCAAAGTCCGTGCGTA: the PBM binding z-score is 7.58.
The same measure for GCGAGTGGGGCAAAGCAGGTTACCATAAGGTTGG: 0.296; for ATCGAAAGGTCGACGTGAGTATAGAGAAAGGGAA: 2.53.
For GCAACTGGGGCATCAGCAGGTTACCATAACTTAA, the PBM binding z-score was -0.109.
In turn, ATCTCCAGGTAAAGATAGTTCAGTGAATGCAAAT displayed a PBM binding z-score of 0.845.
Then TGTCAAAGTTCAAAGGTAACTTAAGTATCCACAC, with 5.09; and ATCTCTAGGTAACAAGTTCAGTCAAAGAGAGGAC, with 1.74.
For TCTAGTTGGTCAAATGTCACACACTCGAAATGCG, the PBM binding z-score was 1.44.
The same measure for CCTTACGGGTCAATGACAGGTTATAGCATTTGGA: 3.29; for GGAACAAGGGCAAAGTTGATAGCATCTGTCGACG: 0.828; for GCGACTGGGGCATCAGCAGGATACCATAACTTAA: -0.816.
As to ACCTACGGGTCAACGAGGTTATAGCACGCGTATA, the PBM binding z-score was found to be 7.64.
The same measure for ACTAGTTGGTCAGATGAGGTCACACACAATTCGG: 4.58; for ATCTCTAGGTAAAAGGTCAGTGAATCCCGAGGAT: 2.51.
The same measure for ACCTCTAGGTAAAAGTTCAGTGAATCCCGAGGAT: 0.859.
On to TCATATCGGTAATACAGGTGAAAGTCGGCATCTA, for which the PBM binding z-score was 0.66.
Then CCTGCTAGGTCAATGGTCAGCCAAAGCAGCTCGC, with 0.672.
Then ACAGACAGGTGATGACGGTAACTCAGGCTATCAT, with -0.308; and CATACAGGGTCAGCTAGGCCATAGTAGGGACGGC, with 4.92.
Then CCAGACAGGTGAGAAAGTAACTCAGCCTCGATTA, with 0.0167; and GCTATTAGTTGAAAGCGCAACCGAATGATTCTCG, with -0.272; and CAAACTAGGACAAGAGGTCAAAGTCCGCTTCCCG, with 5.
As for TGTCAAAGTTCAAAGGTAACGAAAGTATCCACAC, the PBM binding z-score worked out at 5.07.
Then CGAACTAGGTCATTGACAGGACAGGGAATAGTAA, with 2.12; and AGTCAAACTTCACTAGGTAACGTAAGATTCAGCT, with -0.0334.
The same measure for CCTATTAGTTGACCATAAGGGCAACCCAAGCTCG: 0.972; for GCTGCTAGGTCAGGTTGGTCAGCCAACGGGTACG: 0.447; for ACTATTAGTTGACTTAAGGCAACCGATACGACGC: 0.358.
The same measure for ATCTCTAGGTAAAGATAGTTGAGTGAATGCAAAT: 0.375.
Take AATCAAAGTTCAGGACGAGGTAACGTAAAGCACG: the PBM binding z-score was found to be 3.
Then CGTCAAAGTTGAACTAAGGTAACGTAAAGCACGC, with 1.43; and ATCTCTAGGTAACCAACTTCAGTGAATGCCGAAC, with 0.0615.
Sequence CCTATTAGTTGACCATAAGGGAAACCGAAGCTCG gave a PBM binding z-score of 0.226.
CCGCGTAGGTTATGGGGCATTCAGGCAACGGTGA came in with a PBM binding z-score of -0.207.
